Data taken from paper PMC5700166.

How the values were obtained:
[1] = target: T1, GST-Nv-NF-kB (Ser allele) (Nematostella vectensis, UniProt A7UNT2 2-411); test: protein-binding microarray (PBM); PBM: ~300 nM protein, 6 mM HEPES pH 7.8, 80 mM KCl, 0.5 mM EDTA, 0.5 mM EGTA, 6% glycerol, 35 ng/ul poly-dIdC, 1% milk, 1 h, room temperature; Ap Aiptasia and Nv Nematostella (sea anemones) / Co Capsaspora / Aq Amphimedon (sponge) / Dm Drosophila / Hu human; RHD is the Rel homology domain; high values mean tight binding; settings: dsDNA, one strand shown
T1 sequence: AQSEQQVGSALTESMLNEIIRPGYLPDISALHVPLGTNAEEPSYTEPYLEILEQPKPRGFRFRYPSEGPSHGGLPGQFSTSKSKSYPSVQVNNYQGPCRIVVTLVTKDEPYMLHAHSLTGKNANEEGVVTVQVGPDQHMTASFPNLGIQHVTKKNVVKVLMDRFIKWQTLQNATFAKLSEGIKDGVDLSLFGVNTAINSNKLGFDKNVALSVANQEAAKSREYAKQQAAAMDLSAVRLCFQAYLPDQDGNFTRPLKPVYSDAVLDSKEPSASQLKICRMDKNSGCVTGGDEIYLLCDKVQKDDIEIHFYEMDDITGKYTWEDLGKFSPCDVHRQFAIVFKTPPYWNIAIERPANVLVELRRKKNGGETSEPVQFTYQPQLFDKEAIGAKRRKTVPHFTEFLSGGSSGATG

[2] = target: GST-Hu-p50 (Homo sapiens, UniProt P19838 7-356); test: as above; settings: dsDNA, one strand shown
Sequence of GST-Hu-p50 (P19838 7-356): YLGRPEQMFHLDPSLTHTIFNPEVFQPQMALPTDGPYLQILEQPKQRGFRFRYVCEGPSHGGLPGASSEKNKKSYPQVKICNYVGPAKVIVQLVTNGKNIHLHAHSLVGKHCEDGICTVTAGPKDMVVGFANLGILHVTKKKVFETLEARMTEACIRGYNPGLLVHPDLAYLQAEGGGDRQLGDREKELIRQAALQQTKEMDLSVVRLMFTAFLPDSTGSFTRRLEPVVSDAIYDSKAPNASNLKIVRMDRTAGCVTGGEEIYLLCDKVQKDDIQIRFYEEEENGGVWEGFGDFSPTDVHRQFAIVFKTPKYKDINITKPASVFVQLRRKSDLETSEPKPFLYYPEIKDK

Sequence | binding signal [1] | binding signal [2]
CCGATTAACATCAAGTAAATCCCTGATGTTAATCGGGTCTTGATTCGCTTGACGCTGCTG | 1.71 z-score | 2.28 z-score
CCGATTAACATCAAATATACCCCTGATGTTAATCGGGTCTTGATTCGCTTGACGCTGCTG | 2.88 z-score | 2.88 z-score
CCGATTAACATCAGGGAAAGGTATGATGTTAATCGGGTCTTGATTCGCTTGACGCTGCTG | 3.34 z-score | 2.11 z-score
CCGATTAACATCAGGGATATTTATGATGTTAATCGGGTCTTGATTCGCTTGACGCTGCTG | 2.29 z-score | 2.35 z-score
CCGATTAACATCAGGAACGTCCCTGATGTTAATCGGGTCTTGATTCGCTTGACGCTGCTG | 2.75 z-score | 2.12 z-score
CCGATTAACATCACGGAATTACCTGATGTTAATCGGGTCTTGATTCGCTTGACGCTGCTG | 3.86 z-score | 2.38 z-score
CCGATTAACATCAGGCAAATCCCTGATGTTAATCGGGTCTTGATTCGCTTGACGCTGCTG | 1.09 z-score | 1.9 z-score
CCGATTAACATCAAGGAATTACCTGATGTTAATCGGGTCTTGATTCGCTTGACGCTGCTG | 4.05 z-score | 2.25 z-score
CCGATTAACATCAAGGGATTCCCTGATGTTAATCGGGTCTTGATTCGCTTGACGCTGCTG | 4.98 z-score | 3.73 z-score
CCGATTAACATCAGGGGGAGAGATGATGTTAATCGGGTCTTGATTCGCTTGACGCTGCTG | 4.36 z-score | 4.17 z-score
CCGATTAACATCAGGAAAAACCCTGATGTTAATCGGGTCTTGATTCGCTTGACGCTGCTG | 3.96 z-score | 4.56 z-score
CCGATTAACATCAGGAATTCCCATGATGTTAATCGGGTCTTGATTCGCTTGACGCTGCTG | 5.66 z-score | 4.39 z-score
